Screening data: PubChem, Center for Chemical Genomics, University of Michigan
Shown is part of a subset that was picked to be rich in hits.
Dicer processing = blocks human Dicer maturation of pre-miR-21; z-score at 25 µM; Q9UPY3; cat-ELCCA pre-miR-21 Dicer processing, chemiluminescence; hits give high values; 6% of 47,000 active; in the data active means z-score above about 3, passing the limit was not always enough;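 further: higher signal means more uncleaved substrate so more Dicer inhibition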
Target sequence (Q9UPY3 whole entry, looked up): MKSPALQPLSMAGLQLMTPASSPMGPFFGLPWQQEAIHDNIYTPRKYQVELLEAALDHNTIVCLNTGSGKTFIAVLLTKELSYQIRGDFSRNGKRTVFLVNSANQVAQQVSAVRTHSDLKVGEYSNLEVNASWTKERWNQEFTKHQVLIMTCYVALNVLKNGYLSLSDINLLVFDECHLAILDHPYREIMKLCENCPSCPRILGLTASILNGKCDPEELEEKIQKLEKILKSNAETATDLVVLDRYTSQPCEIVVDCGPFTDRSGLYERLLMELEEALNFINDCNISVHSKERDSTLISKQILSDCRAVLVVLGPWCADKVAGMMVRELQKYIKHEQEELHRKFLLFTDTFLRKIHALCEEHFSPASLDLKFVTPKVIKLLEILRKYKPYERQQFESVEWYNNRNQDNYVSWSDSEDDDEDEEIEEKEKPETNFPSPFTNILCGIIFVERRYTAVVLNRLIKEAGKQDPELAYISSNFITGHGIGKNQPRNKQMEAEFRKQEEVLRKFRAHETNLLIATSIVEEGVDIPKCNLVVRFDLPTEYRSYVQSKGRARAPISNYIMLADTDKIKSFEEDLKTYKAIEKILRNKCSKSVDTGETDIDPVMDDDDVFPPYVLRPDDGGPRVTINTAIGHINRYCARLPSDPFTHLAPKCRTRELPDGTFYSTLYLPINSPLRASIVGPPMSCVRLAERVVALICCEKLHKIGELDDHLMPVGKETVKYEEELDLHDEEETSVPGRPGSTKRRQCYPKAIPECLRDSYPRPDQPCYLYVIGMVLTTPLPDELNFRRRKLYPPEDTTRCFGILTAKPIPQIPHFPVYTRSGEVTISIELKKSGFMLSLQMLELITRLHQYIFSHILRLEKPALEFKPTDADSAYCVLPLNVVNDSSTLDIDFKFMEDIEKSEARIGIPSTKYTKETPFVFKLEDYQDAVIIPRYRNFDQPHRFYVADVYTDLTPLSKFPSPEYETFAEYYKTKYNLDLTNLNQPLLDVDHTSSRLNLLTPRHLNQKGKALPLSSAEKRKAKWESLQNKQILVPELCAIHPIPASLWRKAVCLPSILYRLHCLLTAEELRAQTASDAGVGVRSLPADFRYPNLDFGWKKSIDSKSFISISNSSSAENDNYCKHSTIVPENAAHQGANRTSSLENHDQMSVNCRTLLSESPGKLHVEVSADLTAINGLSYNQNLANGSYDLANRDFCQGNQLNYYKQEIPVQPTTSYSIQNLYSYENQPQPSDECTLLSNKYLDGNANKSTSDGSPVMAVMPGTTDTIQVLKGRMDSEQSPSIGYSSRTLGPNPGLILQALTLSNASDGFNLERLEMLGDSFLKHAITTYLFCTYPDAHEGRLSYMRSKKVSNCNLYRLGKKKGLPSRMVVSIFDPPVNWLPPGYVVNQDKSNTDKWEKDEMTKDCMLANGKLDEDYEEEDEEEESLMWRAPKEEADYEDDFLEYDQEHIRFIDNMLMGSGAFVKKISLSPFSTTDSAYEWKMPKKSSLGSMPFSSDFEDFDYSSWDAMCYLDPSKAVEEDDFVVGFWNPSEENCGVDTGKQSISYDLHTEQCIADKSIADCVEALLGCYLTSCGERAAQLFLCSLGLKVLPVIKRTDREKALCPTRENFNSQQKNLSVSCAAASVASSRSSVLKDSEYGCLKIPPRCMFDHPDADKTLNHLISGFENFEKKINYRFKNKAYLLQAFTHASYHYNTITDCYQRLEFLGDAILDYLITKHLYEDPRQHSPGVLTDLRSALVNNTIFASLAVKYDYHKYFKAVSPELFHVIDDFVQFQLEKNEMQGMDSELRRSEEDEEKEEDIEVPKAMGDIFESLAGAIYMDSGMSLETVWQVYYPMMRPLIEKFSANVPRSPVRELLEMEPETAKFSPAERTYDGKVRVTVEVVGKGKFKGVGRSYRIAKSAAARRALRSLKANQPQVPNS
Numbers stand for hits.

How did CC1CCN(C(=O)N2c3ccccc3Sc3ccccc32)CC1 do in these assays?
Dicer processing: inactive

Results for CC1(C)CC(=O)C2=C(C1)Nc1cc(C(=O)c3ccccc3)ccc1NC2c1ccc(F)cc1 (stereo not given) ?
Dicer processing: inactive

What do the screens show for `CCOc1cccc(C2Nc3ccc(C)cc3-c3cc(C)nn32)c1O` (stereo not given)?
Dicer processing: inactive

Results for CCOC(=O)CSc1nc(SCC(=O)OCC)c2c3c(sc2n1)CCC3 ?
Dicer processing: inactive

How did O=C(CN1CCCCC1)N1c2ccccc2CCc2ccccc21 do in these assays?
Dicer processing: inactive

Results for COc1ccc(-n2ccsc2=S)cc1 ?
Dicer processing: 4.69

Results for O=C(N1CCCC1)C1(c2ccccc2)CCOCC1 ?
Dicer processing: 3.03

How did COC(=O)COc1ccc2c(=O)c(Oc3ccccc3Br)c(C(F)(F)F)oc2c1 do in these assays?
Dicer processing: 3.5

Results for Clc1ccc(Cc2nc(-c3ccccc3)cs2)cc1 ?
Dicer processing: inactive

Results for CCOC(=O)C(NC(C)=O)(Nc1cccc(C)n1)C(F)(F)F (stereo not given) ?
Dicer processing: inactive

How did O=C(O)CSC1(SCC(=O)O)CCCCC1 do in these assays?
Dicer processing: inactive

What do the screens show for `CCCOc1ccc2nc(NC(=O)OC)sc2c1`?
Dicer processing: inactive

What do the screens show for `COc1nc2c(c(-c3ccccc3)c1C#N)Cc1ccccc1-2`?
Dicer processing: inactive

What do the screens show for `COC(=O)C1=C(C)NC2=C(C(=O)CC(c3ccccc3)C2)C1c1ccccc1Cl` (stereo not given)?
Dicer processing: inactive

What do the screens show for `COc1ccc(CN=C(C)C2CCOC2=O)cc1` (stereo not given)?
Dicer processing: inactive

Results for CN(C)C(=O)c1nn(-c2ccc(Cl)cc2)c(=O)c2ccccc12 ?
Dicer processing: inactive

Results for CC(=O)Nc1ccc(N2C(=O)CC(Nc3ccc(N4CCOCC4)cc3)C2=O)cc1 (stereo not given) ?
Dicer processing: inactive

How did COc1ccc(Br)cc1C1Nc2ccc(C)cc2-c2cc(C)nn21 (stereo not given) do in these assays?
Dicer processing: 3.45

How did COc1ccc(/C(O)=C2/C(=O)C(=O)N(CC3CCCO3)C23C(=O)N(C)c2ccccc23)cc1C (stereo not given) do in these assays?
Dicer processing: inactive

How did O=C(O)c1ccccc1SC(C(=O)O)c1ccccc1 (stereo not given) do in these assays?
Dicer processing: inactive

How did CN(C(=O)Cn1c(-c2nonc2N)nc2ccccc21)c1ccccc1 do in these assays?
Dicer processing: 4.06

What do the screens show for `Cc1ccc(S(=O)(=O)Nc2ccc(-c3cn4cccc(C)c4n3)cc2)c(C)c1`?
Dicer processing: 6.1

How did CS(=O)(=O)c1scc(-c2ccc(Cl)cc2)c1C#N do in these assays?
Dicer processing: inactive

How did CN(C(=O)Cn1c(-c2cncs2)nc2ccccc21)c1ccccc1 do in these assays?
Dicer processing: inactive

How did CSC1=C(C#N)C(=O)NC(c2ccc(Cl)cc2Cl)S1 (stereo not given) do in these assays?
Dicer processing: inactive

Results for COc1ccc(-c2nc(-c3ccc(C)nc3OC)no2)cc1 ?
Dicer processing: inactive

How did O=c1c2ccccc2cnn1-c1ccc2ccccc2c1 do in these assays?
Dicer processing: inactive

What do the screens show for `O=C(Nc1ccc(-c2ccccn2)s1)N1CCOCC1`?
Dicer processing: inactive

Results for CCCN1C(=O)C2(/C(=C(/O)c3ccc(Cl)cc3)C(=O)C(=O)N2CCOC)c2ccccc21 (stereo not given) ?
Dicer processing: inactive

How did O=C(NCc1ccc(-n2cccn2)cc1)c1cnn2c1NC(c1ccco1)CC2C(F)(F)F (stereo not given) do in these assays?
Dicer processing: inactive

Results for Nc1ccc(Cc2nc3ccc(C(=O)O)cc3[nH]2)cc1 ?
Dicer processing: inactive

What do the screens show for `O=C1CN(CC(=O)N2CCN(c3ccc(F)cc3)CC2)c2ccccc2O1`?
Dicer processing: inactive

What do the screens show for `Cc1c(Cl)cccc1NC(=O)N1CCC(O)CC1`?
Dicer processing: inactive

Results for CS/C(=N/S(=O)(=O)c1ccccc1)NNC(=O)c1ccc(Cl)cc1 ?
Dicer processing: inactive

Results for O=c1oc(-c2ccc(Br)cc2)nc2scc(-c3cccs3)c12 ?
Dicer processing: inactive

How did COc1ccc(OC)c(C2SCCN2S(=O)(=O)c2ccc(C)cc2)c1 (stereo not given) do in these assays?
Dicer processing: inactive

What do the screens show for `CCC(Sc1nnc2c3ccccc3n(C)c2n1)C(=O)Nc1nnc(C)s1` (stereo not given)?
Dicer processing: inactive

How did COc1ccc(Oc2c(C)oc3cc(OC(=O)N4CCOCC4)ccc3c2=O)cc1 do in these assays?
Dicer processing: inactive

How did CCOC(=O)/C(C#N)=C1\SCC(C)(O)N1c1c(F)cccc1F (stereo not given) do in these assays?
Dicer processing: inactive

Results for COc1ccccc1Oc1coc2cc(O)ccc2c1=O ?
Dicer processing: inactive

How did CC(C)(C)c1cc(C(C)(C)C)n(-c2ccc(C(=O)O)cc2)n1 do in these assays?
Dicer processing: inactive

Results for O=C1CC(NC2CCN(S(=O)(=O)c3ccc(Cl)cc3)CC2)C(=O)N1c1ccc(F)cc1 (stereo not given) ?
Dicer processing: inactive

What do the screens show for `CCCc1c(Cc2c(F)cccc2Cl)c(=O)oc2cc(OC(=O)COC)ccc12`?
Dicer processing: 4.4

How did COc1ccc(C2Nc3ccccc3NC3=C2C(=O)CC(c2ccccc2)C3)cc1OC (stereo not given) do in these assays?
Dicer processing: inactive

Results for CCc1n(CC)c2ccccc2[n+]1CC(O)COc1ccccc1OC (stereo not given) ?
Dicer processing: inactive

How did CN(C(=O)c1ccc(F)cc1)c1nc(-c2ccc(Cl)s2)cs1 do in these assays?
Dicer processing: inactive

What do the screens show for `Cc1nn(CO)c(C)c1Sc1ccc(Br)cc1`?
Dicer processing: inactive

What do the screens show for `CCSC1=C(C#N)C(c2ccccc2)CC(=O)N1` (stereo not given)?
Dicer processing: inactive

Results for Fc1ccc(Cc2cnc(Nc3ccc(F)cc3)s2)cc1 ?
Dicer processing: inactive

What do the screens show for `COC(=O)C1=C(C)NC(=O)CC1c1ccc(F)cc1` (stereo not given)?
Dicer processing: inactive

What do the screens show for `Cc1c(/C=N/Nc2c(Cl)cc(Cl)cc2Cl)sc2ccccc12`?
Dicer processing: inactive

Results for O=C(NNC(=O)c1sccc1OCc1ncc(C(F)(F)F)cc1Cl)Nc1ccc(Cl)cc1 ?
Dicer processing: inactive

What do the screens show for `Cc1c(Cc2ccccc2Cl)c(NCCCn2ccnc2)n2c(nc3ccccc32)c1C#N`?
Dicer processing: inactive

How did CN(C)C=NC(=S)c1ccc(-c2cccs2)s1 do in these assays?
Dicer processing: inactive

How did Cc1cc([N+](=O)[O-])nn1CC(=O)Nc1cnc2ccccc2c1 do in these assays?
Dicer processing: 3.5

How did Cc1cc(=O)n(-c2ccc(O)cc2)[nH]1 do in these assays?
Dicer processing: inactive

What do the screens show for `COc1ccc(C2=NN(S(=O)(=O)c3ccccc3)C(c3ccc(OC)c(OC)c3)C2)cc1OC` (stereo not given)?
Dicer processing: inactive

How did O=S(=O)(Nc1nc(SCc2ccc(Cl)cc2)n[nH]1)c1ccc(-c2ccccn2)s1 do in these assays?
Dicer processing: 3.4

Results for Clc1ccc(CNc2nc3ccccc3n2CCN2CCCCC2)cc1 ?
Dicer processing: 3.2

Results for Cc1c(Cc2c(F)cccc2Cl)c(=O)oc2cc(O)ccc12 ?
Dicer processing: inactive
